In this assay the target is dTDP-4-dehydrorhamnose reductase (Mycobacterium tuberculosis (strain ATCC 25618 / H37Rv)) + dTDP-4-dehydrorhamnose 3,5-epimerase (Mycobacterium tuberculosis (strain ATCC 25618 / H37Rv)) (UniProt P9WH09+P9WH11). The assay is described as follows: M. tuberculosis RmlC/RmlD coupled enzyme inhibitors, primary screen, biochemical, compound mixtures, 384-well, from 1536-well plates (AID 1533). The settings on record: RmlC+RmlD coupled enzyme assay, percent inhibition, primary screen in compound mixtures, stronger effect = higher value.

The mark [1] stands for this setting: measured here: mean retest inhibition, at 5.5 µM.

The whole screen tested about 160,000 compounds, of which about 45 (0.03%) were called active. No stated cut-off is given here; in the data, active means inhibition mostly above about 34% (no sharp cut-off); inconclusive means no clear call, values can overlap the other calls; inactive means mostly below about 22%. The list comes from a sample in which actives are over-represented; it also holds similar structures and randomly drawn compounds.

The text below walks through data of PubChem BioAssay AID1533 (PCMD, 2009).

For orientation: inhibition means the drop in the measured response relative to a control, in per cent.

dTDP-4-dehydrorhamnose reductase (Mycobacterium tuberculosis (strain ATCC 25618 / H37Rv)) + dTDP-4-dehydrorhamnose 3,5-epimerase (Mycobacterium tuberculosis (strain ATCC 25618 / H37Rv)), sequence (P9WH09 whole entry, looked up): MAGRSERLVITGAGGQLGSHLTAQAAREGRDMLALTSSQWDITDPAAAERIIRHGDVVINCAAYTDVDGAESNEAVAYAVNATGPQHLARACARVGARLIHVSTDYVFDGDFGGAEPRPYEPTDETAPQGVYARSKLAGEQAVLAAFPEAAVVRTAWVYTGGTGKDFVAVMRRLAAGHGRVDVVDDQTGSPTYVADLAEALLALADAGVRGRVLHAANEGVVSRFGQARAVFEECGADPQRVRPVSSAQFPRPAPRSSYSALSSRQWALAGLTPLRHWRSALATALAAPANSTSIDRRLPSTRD
dTDP-4-dehydrorhamnose reductase (Mycobacterium tuberculosis (strain ATCC 25618 / H37Rv)) + dTDP-4-dehydrorhamnose 3,5-epimerase (Mycobacterium tuberculosis (strain ATCC 25618 / H37Rv)), sequence (P9WH11 whole entry, looked up): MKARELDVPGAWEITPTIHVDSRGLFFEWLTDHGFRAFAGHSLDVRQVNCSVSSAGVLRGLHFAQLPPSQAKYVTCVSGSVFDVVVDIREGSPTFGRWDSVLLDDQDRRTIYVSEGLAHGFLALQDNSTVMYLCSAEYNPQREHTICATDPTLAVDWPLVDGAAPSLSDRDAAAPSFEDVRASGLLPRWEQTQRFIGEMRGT

As to `CN(C)c1ccc(/C=C/C(=O)c2ccc(O)cc2)cc1[N+](=O)[O-]`, the inhibition (at 3.6 µM) is 44.3% (inactive) and the inhibition under setting [1] came to 5.01%.

On to `CCOc1ccc2nc(NCCNC(=O)C(C)(C)C)c(C)cc2c1`, for which the inhibition (at 3.6 µM) is -1% (inactive).

Turning to `CN(CCC1CCOCC1)Cc1cn[nH]c1-c1ccc(-c2ccccc2)cc1`, the inhibition (at 3.6 µM) was 9.21% (inactive).

`CN(c1ccccc1)S(=O)(=O)c1cc(C(=O)OCC(=O)N2CCN(C(=O)c3ccco3)CC2)ccc1Cl`: the inhibition (at 3.6 µM) was 3.76% (inactive).

As to `C/C(=N\NC(=S)NCc1ccccc1)C1CCCCC1`, under “at 3.6 µM”, the inhibition is 5.23% (inactive).

Regarding `CCOC(=O)c1ccccc1NC(=S)N1CCC(C(N)=O)CC1`, the inhibition (at 3.6 µM) is -16.5% (inactive).

Turning to `O=c1[nH]c(CSc2ccccc2)nc2c1oc1ccccc12`, for the setting “at 3.6 µM”, the inhibition was 2.42% (inactive).

Regarding `Cc1ccc(NC(=O)/C(=C\c2ccccc2)NC(=O)c2ccco2)cc1`, the inhibition is 44% (inactive) (at 3.6 µM) and 3.08% under setting [1].

In the case of `CCN1C(=O)/C(=c2\s/c(=C3\Sc4ccccc4N3C)c(=O)n2C)N(C)C1=S`, the inhibition (at 3.6 µM) was -7.72% (inactive).

Turning to `Cc1cc(Nc2ccc(N3CCOCC3)cc2)c2cccc(C)c2n1`, the inhibition reads like this: (at 3.6 µM) 35.8% (inactive); under setting [1], -6.33%.

For `N/C(=N\OC(=O)CCCC(=O)O)c1ncc(C(F)(F)F)cc1Cl`, the inhibition (at 3.6 µM) is 2.53% (inactive).

Take `CCc1cccc(CC)c1NC(=S)Nc1ccc2cn[nH]c2c1`: under “at 3.6 µM”, the inhibition is -7.83% (inactive).

In the case of `O=[N+]([O-])/C=C1\CCCCCN1`, the inhibition (at 3.6 µM) was -6.23% (inactive).

For `COc1ccc(C)cc1NC(=O)c1ccc(-c2ccc(C(C)=O)cc2)o1`, the inhibition (at 3.6 µM) was 6.7% (inactive).

Consider `C=CCC1(C#N)C(=S)NC(C)=C(C(=O)OCC)C1c1ccccc1` (stereo not drawn), for which the inhibition (at 3.6 µM) was -2.23% (inactive).

Consider `CCCCCN(C(=O)NC(=O)Nc1cccc(C)c1C)S(C)(=O)=O`, for which, for the setting “at 3.6 µM”, the inhibition was -12.7% (inactive).

As to `NC(=O)c1ccc(NC(=O)COC(=O)c2ccc([N+](=O)[O-])cc2)cc1`, the inhibition (at 3.6 µM) was 11.7% (inactive).

As for `CCOC(=O)c1ccc(S(=O)(=O)N(CCO)Cc2cc3cc(OC)c(OC)cc3[nH]c2=O)cc1`, the inhibition (at 3.6 µM) was -8.54% (inactive).

Consider `Cc1nc2ccc(NC(=S)N3CCC(C)CC3)cc2nc1C`, for which the inhibition (at 3.6 µM) was 12.1% (inactive).

In the case of `C=CCNC(=S)N1CCc2[nH]c3ccccc3c2C1`, the inhibition (at 3.6 µM) was -7.26% (inactive).

As for `NS(=O)(=O)c1ccc(NC(=S)NC(=O)c2cccc(Br)c2)cc1`, under “at 3.6 µM”, the inhibition is 4.21% (inactive).

With `CCN(CC)CCn1cnc2c1c(=O)n(CCOC(=O)c1cc(OC)c(OC)c(OC)c1)c(=O)n2C`, the inhibition (at 3.6 µM) was 3.47% (inactive).

Take `O=C(Nc1ccccc1)Nc1ccc(C(F)(F)F)cn1`: under “at 3.6 µM”, the inhibition is -12.1% (inactive).

For `O=C(NCc1ccc(F)cc1)C1CCC(CNc2c(N3CCOCC3)c(=O)c2=O)CC1` (stereo not drawn), the inhibition by setting is: (at 3.6 µM) 43.3% (inactive); under setting [1], -8.27%.

On to `Cc1ccc(/C=N/NC(=O)CSc2ccccn2)o1`, for which the inhibition runs as follows: (at 3.6 µM) 70% (inactive); under setting [1], -5.62%.

As for `COc1ccc2[nH]c(=S)cc(C)c2c1`, where the note is “at 3.6 µM”, the inhibition is 1.84% (inactive).

Consider `O=[N+]([O-])C(=c1ccc2c(c1)N1C3=C(CCCC3)CC3CCCCC31N=2)[N+](=O)[O-]` (stereo not drawn), for which the inhibition (at 3.6 µM) was -9.85% (inactive).

Regarding `O=C(O)CCc1nc2cc(Cl)ccc2n(Cc2ccccc2)c1=O`, under “at 3.6 µM”, the inhibition was -4.14% (inactive).

In the case of `S=c1[nH]nc(Nc2ccccc2)s1`, the inhibition (at 3.6 µM) is -6.55% (inactive).

On to `C/C(=N/NC(=O)CC(=O)N/N=C(\C)c1ccc([N+](=O)[O-])cc1)c1ccc([N+](=O)[O-])cc1`, for which the inhibition (at 3.6 µM) is 11.2% (inactive).

For `O=C1COc2ccc(C(=O)COC(=O)C3CC(O)CN3S(=O)(=O)c3ccc(Cl)cc3)cc2N1` (stereo not drawn), where the note is “at 3.6 µM”, the inhibition was -2.3% (inactive).

`Cc1cc(C(=O)Cn2cnc3cc([N+](=O)[O-])ccc3c2=O)c(C)n1CC1CCCO1` (stereo not drawn): the inhibition (at 3.6 µM) was 5.54% (inactive).

Take `CC(C)c1nc(SCC(=O)NC(=O)NC(C)(C)C)n[nH]1`: where the note is “at 3.6 µM”, the inhibition was -8.54% (inactive).

Take `O=C(COc1cc(Cl)c(Cl)cc1Cl)NCCc1ccccn1`: under “at 3.6 µM”, the inhibition was 6.74% (inactive).

Take `Cc1ccc(S(=O)(=O)N(C)CC(=O)OCC(=O)Nc2ccccc2)cc1`: the inhibition (at 3.6 µM) was 13.5% (inactive).

Consider `CCOC(=O)COc1nc(C)cc(C(F)(F)F)c1C#N`, for which, for the setting “at 3.6 µM”, the inhibition was 2.06% (inactive).

Turning to `COc1ccc([N+](=O)[O-])cc1N(CC(O)CN(CC(C)C)CC(C)C)S(=O)(=O)c1ccc(C)cc1` (stereo not drawn), the inhibition (at 3.6 µM) was 2.56% (inactive).

On to `COc1ccccc1P(=O)(c1ccccc1)c1ccccc1NC(C)=O` (stereo not drawn), for which the inhibition (at 3.6 µM) was 40.9% (inactive) and the inhibition under setting [1] was -18.2%.

With `CSc1ccccc1NC(=O)CN(C)CC(=O)Nc1cccc(Br)c1`, for the setting “at 3.6 µM”, the inhibition is 6.55% (inactive).

In the case of `CCN(CC)c1ccc(NC(=O)C2CCC(CNc3c(N4CCCC4)c(=O)c3=O)CC2)c(C)c1` (stereo not drawn), the inhibition (at 3.6 µM) was 6.36% (inactive).

Consider `Cc1c(-c2cccc(Cl)c2)nc2ccccc2c1C(=O)OCC(=O)N(C)C1CCS(=O)(=O)C1` (stereo not drawn), for which the inhibition (at 3.6 µM) was 5.87% (inactive).

With `O=C(Nc1nnc(COc2ccccc2)s1)Nc1ccccc1F`, the inhibition (at 3.6 µM) is 3.12% (inactive).

`Cc1ccc(NC(=O)c2ccc(S(=O)(=O)NCC3CCCO3)cc2)cc1C` (stereo not drawn): the inhibition (at 3.6 µM) was 0.36% (inactive).

Regarding `CC1C(=O)NC(=O)C1c1ccccc1` (stereo not drawn), the inhibition (at 3.6 µM) was 11.3% (inactive).

Take `O=C1[C@@H]2C(c3cccnc3)=NO[C@@H]2C(=O)N1c1ccc(Cl)cc1Cl`: the inhibition (at 3.6 µM) was 13.9% (inactive).

Consider `O=C(COC(=O)c1ccc(Cl)nc1)NCc1cccs1`, for which, where the note is “at 3.6 µM”, the inhibition was -9.13% (inactive).

Take `O=C(c1ccc(=O)oc1)N1CCC(C(O)(c2ccccc2)c2ccccc2)CC1`: the inhibition (at 3.6 µM) was 7.4% (inactive).
